This excerpt belongs to a sample that is enriched for hits.
Integrin act MD = activators of alpha7 integrin expression for muscular dystrophy; alpha7betagal myoblasts, beta-gal FDG fluorescence, 48 h; AID 624291; 350,000 tested, 0.064% active; Potency, µM (titrated, usually from 38.3 µM), usual class: activators; further: nearly all actives have a fitted effect of over 60% in size
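Alpha7betagal+/- myoblasts (passage 13) were plated 16-24 hr, then exposed to compounds (1:260 dilution of DMSO stock) for 48 hours at 37C. After MPER lysis, β-galactosidase reporter activity was read as FDG fluorescence (ex 480/em 540) after 30 minutes.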
Eya2 phos inh = inhibitors of human Eya2 phosphatase activity | O00167 | recombinant Eya2, OMFP fluorescence dephosphorylation (OMFP is methylfluorescein phosphate) | Potency, µM (doses to about 76.9 µM), actives largely listed as inhibitors | 330,000 tested, 0.006% active
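Eya2 protein (added as 0.2 uM solution) was preincubated with compound for 10 min at ambient temperature in 50 mM HEPES pH 7.5, 50 mM NaCl, 5 uM MgCl2, 0.05% BSA, 1 mM DTT. OMFP (added at 50 uM) then reacted 10 min; fluorescence read at 485/525 nm.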
USP2a inh = inhibitors of human ubiquitin-specific protease USP2a. O75604. USP2 core, Ub-CHOP2 coupled fluorogenic reporter, 485/531. Potency, µM (highest dose often 38.3 µM), hits mostly inhibitors. 330,000 tested, 0.01% active
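USP2 core (10nM final) preincubated 30min RT with compound in 20mM Tris-HCl pH 8.0, 2mM CaCl2, 2mM beta-mercaptoethanol, 0.05% CHAPS; 25nM Ub-CHOP2 plus 25nM reporter substrate added, fluorescence (Ex485/Em531) read after 60min.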
ClpP mod = qHTS Assay for Activators of ClpP; ATP-dependent Clp protease proteolytic subunit (Bacillus subtilis (strain 168)), P80244; purified B. subtilis ClpP, FRET peptide cleavage, 20 min; Potency, µM (titrated, usually from 57.5 µM); 340,000 tested, 1.9% active; AID 651965, 2013; active means well fitted falling curve with a large enough effect; inconclusive means small, poorly fitted or top-dose-only effect; inactive means no such curve, though single readings can be large or run the other way; further: the source files actives as falling curves though it sought activators and does not explain the sign; nearly all actives have a fitted effect of over 65% in size
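FRET quenching reversal measured ClpP activation: 10 microg/mL B. subtilis ClpP at pH 8 with the FRET-FV decapeptide, read at 430 nm after 320 nm excitation. The 20-min minus 0-min signal was scaled between DMSO/no-enzyme wells and ADEP (5.8 microM final).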
p53 reactivator = re-activators of mutant p53; H1299 p53-A138V BP100-luciferase reporter, luminescence, 24 h; Potency, µM (highest dose often 92.2 µM), usual class: activators; 320,000 tested, 0.063% active; AID 504706; further: nearly all actives have a fitted effect of over 45% in size
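H1299 (p53-null), stable ts p53-A138V + BP100-Luc; 1000 cells/well, Opti-MEM/10% FBS; cpd 4 pt, 1:5; 24 h, 37 deg C, 5% CO2; detection reagent 10 min RT; luminescence.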
Mm-Cpn inhibitor = inhibitors of Methanococcus maripaludis chaperonin TRiC (MmCpn) | Potency, µM (titrated, usually from 76.9 µM), usual class: inhibitors | 330,000 tested, 0.031% active | purified Mm-Cpn ATPase, ADP Transcreener TR-FRET; further: nearly all actives have a fitted effect of over 80% in size
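Reaction buffer contained 30 mM Tris pH 7.4, 100 mM KCl, 5 mM MgCl2 and 1 mM DTT. Mm-CPN (25 nM final) hydrolysed 10 uM ATP over 30 min at 37°C; ADP was read by HTRF.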
Hits are given with their value; i = inactive; ? = inconclusive; nt = not tested or not shown; [ ] = another dose, or the depositor's remark. Unless noted, the call rests on the fitted dose curve; in most records, active means well fitted curve in the direction sought with a large enough effect; inconclusive means small, poorly fitted or top-dose-only effect, or another doubt; inactive means no such curve, though single readings can be large; an effect the other way counts as inactive or inconclusive.

SMILES	Integrin act MD	Eya2 phos inh	USP2a inh	ClpP mod	p53 reactivator	Mm-Cpn inhibitor
Cc1c(NC(=O)c2cccc(-c3cc4ccccc4oc3=O)c2)cccc1-c1nc2ncccc2o1	i	i	i	22µM	i	i
Cc1nc2c(c(=O)c3ccccc3n2C)c(=O)n1-c1ccc(F)cc1	i	i	i	i	i	i
Cc1cc(C(=O)Nc2sc3c(c2C#N)CCC(C)C3)cs1 (centres undefined)	i	i	i	25.1µM	i	i
O=C(Nc1scc(-c2ccc(Br)cc2)c1C(=O)O)c1ccccc1F	i	nt	nt	nt	nt	nt
CS(=O)(=O)Nc1ccccc1C(=O)Nc1cc(Cl)cc(Cl)c1	i	i	i	14.1µM	i	i
COc1ccc(-c2nnc3ccc(SC(C)C)nn23)cc1OC	nt	nt	nt	i	nt	nt
CN(C)c1ccc(/C=C/c2c(F)cnc3ccccc23)cc1	nt	nt	nt	i	nt	nt
CCOc1nc(C#N)nc(N2CCOCC2)n1	nt	nt	nt	i	nt	nt
Clc1ccc(-c2nnc(-c3ccco3)o2)cc1	i	i	i	i	?	i
COc1ccc(Cc2nc(C(=O)Nc3ccccc3)cs2)cc1	i	i	i	32µM	i	i
CC(NC(=O)C1CCCC1)C1CC2CCC1C2 (centres undefined)	i	i	i	28.2µM	i	i
COC(=O)C1Cc2c([nH]c3ccccc23)CN1 (centres undefined)	i	i	i	31.6µM	i	i
COc1ccc2nc(SCCOC(=O)Nc3ccc(Cl)cc3)nc(C)c2c1	i	i	i	28.2µM	i	i
COc1cccc(C2C(C#N)=C(N)N(N(C)C)C3=C2C(=O)CC(C)(C)C3)c1 (centres undefined)	i	i	i	nt	i	i
CCOC(=O)c1cc2c(=O)n3ccccc3nc2n(Cc2ccco2)c1=NC(=O)c1ccccc1Br	nt	nt	nt	i	nt	nt
C#CCSc1nc(-c2cccs2)ccc1C#N	i	i	i	31.6µM	i	?
Cc1ccc(S(=O)(=O)c2c(N)n(-c3ccccc3)c3nc4ccccc4nc23)cc1	i	i	i	nt	i	i
CCCCCn1c(=O)[nH]c2cc(C(=O)N3CCN(c4cccc(Cl)c4)CC3)ccc2c1=O	nt	nt	nt	i	nt	nt
C=C1C=C(C(F)F)n2ncc(C(=O)NCCc3ccc(Cl)cc3)c2N1	nt	nt	nt	i	nt	nt
C[C@@H]1[C@H](c2ccccc2)OCCS(=O)(=O)N1Cc1cccc(Cl)c1	nt	nt	nt	i	nt	nt
COC(=O)c1cc(OC)c(OC)cc1NC(=O)CCCCCN1C(=O)CCC1=O	i	i	i	28.2µM	i	i
Cc1ccc(Nc2nc(NCc3ccco3)nc3nccnc23)cc1	nt	nt	nt	i	nt	nt
CC1=C(C(=O)Nc2ccc(C)cc2C)C(c2cc(Br)ccc2F)n2ncc(C(=O)Nc3ccc(C)cc3)c2N1 (centres undefined)	nt	nt	nt	20µM	nt	nt
COc1ccc(-n2c(SCC(=O)N/N=C/c3ccccc3OCC(=O)O)nc3ccccc3c2=O)cc1	i	i	i	i	i	i
CCOC(=O)c1cc2c(=O)n3ccccc3nc2n(Cc2ccccc2)c1=N	i	i	i	15.8µM	i	i
SMILES	Integrin act MD	Eya2 phos inh	USP2a inh	ClpP mod	p53 reactivator	Mm-Cpn inhibitor
COc1cccc(-c2ccc(-c3noc(-c4cccs4)n3)c(OC)n2)c1	i	i	i	?	i	i
Clc1ncc(C#Cc2ccccc2)c2ncncc12	nt	nt	nt	i	nt	nt
CCOc1ccc(NC(=O)CSc2nnc3c(n2)[nH]c2ccc(S(=O)(=O)N(C)C)cc23)cc1	nt	nt	nt	i	nt	nt
CCOC(=O)c1[nH]c2cc3c(cc2c1NC(=O)CN1CCC(C)CC1)OCO3	i	i	i	11.2µM	i	i
CCn1c(=O)c(=O)[nH]c2cc(C(=O)NC3CC3)ccc21	i	i	i	31.6µM	i	i
CC(C)CC(=O)OCc1cc(=O)n2nc(C3CCCCC3)sc2n1	nt	nt	nt	i	nt	nt
C#CCn1c(COc2ccccc2C)nc2ccccc21	nt	nt	nt	i	nt	nt
CCCC(=O)Nc1cccc(NC(=O)c2cccc([N+](=O)[O-])c2C)c1	i	i	i	11µM	i	i
COc1ccc(-c2cn3cccnc3n2)cc1NC(=O)c1cc(C)cc(C)c1	nt	nt	nt	i	nt	nt
CN1CCc2cc3c(c4c2C1CC41CCC(=NO)CC1)OCO3 (centres undefined)	i	i	i	32µM	i	i
O=C1CCCCCC1C1(O)C(=O)Nc2ccccc21 (centres undefined)	i	i	i	11.2µM	i	i
CCOC(=O)c1cccc(NS(=O)(=O)c2ccc3[nH]c4c(c3c2)CCCC4)c1	nt	nt	nt	i	nt	nt
O=C(Nc1nc2nccc(-c3ccccc3)n2n1)c1ccc(F)cc1	i	i	i	28.2µM	i	i
C=CCN(CC=C)C(=O)c1ccc(OC2CCN(S(=O)(=O)N(C)C)CC2)cc1	5µM	i	i	i	i	i
Cc1cc(C)nc(NC(=O)c2ccc(Cl)cc2Cl)n1	10µM	i	i	i	i	i
Cc1ccc(NC(=S)Nc2cccc(-c3n[nH]c(=S)o3)c2)cc1	i	i	i	nt	i	50µM
N#Cc1c2n(c3c(-c4ccccc4)ncnc13)CCC2	i	i	i	31.6µM	i	i
Cc1ccc(C2CC(c3cccs3)=NN2C(=O)CSc2nc3ccccc3o2)cc1 (centres undefined)	i	i	i	14.1µM	i	i
O=C(O)c1cccs1	nt	nt	nt	i	nt	nt
O=S(=O)(c1ccc2c(c1)OCO2)N1CCN(c2nc(-c3cccs3)nc3ccccc23)CC1	nt	nt	nt	i	nt	nt
Cc1cc(C)nc(N/C=C(\C#N)C(=O)c2cccc(CSc3ccccc3)c2)n1	nt	nt	nt	i	nt	nt
O=C1c2cccc3cccc(c23)C(=O)N1c1ccncc1	i	i	i	10µM	i	i
COc1cc2c(cc1OC)C1=NC(=O)CN1C(SCc1ccccc1)=N2	i	i	i	22µM	i	i
CC1CCc2[nH]c3ccc(C(=O)N(C)CC(=O)Nc4ccccc4Br)cc3c2C1 (centres undefined)	i	i	i	15.8µM	i	i
CCOC(=O)c1cn(CC)c2cc(N3CCOCC3)c(F)cc2c1=O	i	i	i	32µM	i	i
Cc1ccc(S(=O)(=O)/N=C(\N)Nc2nc(C)c3ccc(C)cc3n2)cc1	i	i	i	?	i	i
Cc1ccc(N2C(=O)CSC23C(=O)N(CC(=O)NCc2ccccc2)c2ccccc23)cc1C (centres undefined)	nt	nt	nt	i	nt	nt
O=S(=O)(c1ccc2ccccc2c1)N1CCN(c2nc(-c3ccccc3)nc3ccccc23)CC1	nt	nt	nt	i	nt	nt
COC(=O)c1cc(OC)c(OC)cc1NC(=O)CCC1CCCC1	i	i	i	31.6µM	i	i
CCCCCCCCNc1ccc(/C=C/c2ccnc3ccccc23)cc1	nt	nt	nt	i	nt	nt

Assay outcomes as filed in PubChem.
